Test results taken from PubChem BioAssay (NCATS).
Results filed as inconclusive are left out. Active and inactive are the calls of the source. Unless noted, calls come from the whole dose curve; as a rule, active = well fitted curve in the direction sought with a large enough effect; inconclusive = small, poorly fitted or top-dose-only effect, or another doubt; inactive = no such curve, though single readings can be large; an effect the other way counts as inactive or inconclusive.

Test system: not listed separately
Assay: qHTS for Inhibitors of ATXN expression: Validation of Cytotoxic Assay (AID 588349); note: potency is the fitted concentration of half-maximal effect; for activity change, negative = cytotoxicity: % is set by controls: 0 for no effect and ±100 for the full control effect
Conditions: cytotoxicity counter-screen for ATXN expression inhibitors, cell viability; series mostly up to 57.1 µM; activity change, negative = cytotoxicity: at the top concentration
Procedure, shortened: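 Read-out: ATP-based luminescence (CellTiter Glo) reflecting viability of HEK293 cells after 72 hr incubation at 37 degrees C with a concentration series of each compound.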

| SMILES | activity change, negative = cytotoxicity | Potency |
| --- | --- | --- |
| CC(=O)O[C@]1(C(C)=O)CC[C@H]2[C@@H]3C=C(Cl)C4=CC(=O)[C@@H]5C[C@@H]5[C@]4(C)[C@H]3CC[C@@]21C | -6.48% (inactive) |  |
| CCn1cc(C(=O)O)c(=O)c2ccc(C)nc21 | -4.73% (inactive) |  |
| CCCCCN(C)CCC(O)(P(=O)(O)O)P(=O)(O)O | -7.12% (inactive) |  |
| COc1ccc(Cc2nccc3cc(OC)c(OC)cc23)cc1OC | 7.17% (inactive) |  |
| CC1(C)CCC2=C(O1)c1ccccc1C(=O)C2=O |  | 22.4 µM (active) |
| O=C(NCCN1CCOCC1)c1ccc(Cl)cc1 | 0.525% (inactive) |  |
| C[N+](C)(C)CC(=O)O | -9.85% (inactive) |  |

Test system: not listed separately
Assay: qHTS for Inhibitors of ATXN expression: Validation (AID 588378); note: nearly all actives have a fitted effect of over 75% in size; note: potency is the fitted concentration of half-maximal effect; for activity change, negative = inhibition: % is set by controls: 0 for no effect and ±100 for the full control effect
Conditions: cell-based ATXN2 expression reporter assay, luminescence; series mostly up to 57.1 µM; activity change, negative = inhibition: at the top concentration
Procedure, shortened: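 HEK293 cells carrying ATXN2-firefly luciferase reporter, treated with compound 24 h at 37 °C. Viability read first by CellTiter-Fluor (405/525 nm), then reporter expression by Bright-Glo luminescence; controls were a known ATXN2 expression inhibitor and a luciferase inhibitor.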

| SMILES | activity change, negative = inhibition | Potency |
| --- | --- | --- |
| CC(=O)O[C@]1(C(C)=O)CC[C@H]2[C@@H]3C=C(Cl)C4=CC(=O)[C@@H]5C[C@@H]5[C@]4(C)[C@H]3CC[C@@]21C | -9.55% (inactive) |  |
| CCn1cc(C(=O)O)c(=O)c2ccc(C)nc21 | -1.96% (inactive) |  |
| CCCCCN(C)CCC(O)(P(=O)(O)O)P(=O)(O)O | -4.73% (inactive) |  |
| COc1ccc(Cc2nccc3cc(OC)c(OC)cc23)cc1OC | 10.3% (inactive) |  |
| CC1(C)CCC2=C(O1)c1ccccc1C(=O)C2=O |  | 22.4 µM (active) |
| O=C(NCCN1CCOCC1)c1ccc(Cl)cc1 | 47.7% (inactive) |  |
| C[N+](C)(C)CC(=O)O | -9.04% (inactive) |  |

Target: DNA dC->dU-editing enzyme APOBEC-3G (Homo sapiens) (UniProt Q9HC16)
Assay: qHTS for inhibitors of Vif-A3G interactions: Validation (AID 588379); note: 0% is about no effect
Conditions: Vif-A3G protein interaction assay; series mostly up to 46.1 µM; activity change, negative = inhibition: at the top concentration
Procedure, shortened: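 HeLa cells stably expressing Vif and A3G-eYFP, 700 cells/well, incubated overnight at 37 deg C, then exposed to compound overnight at 37 deg C. Inhibition of Vif-mediated degradation read as increased yellow fluorescence (Ex 488/Em 500-530) by laser-scanning cytometry.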

DNA dC->dU-editing enzyme APOBEC-3G (Homo sapiens), sequence (Q9HC16 whole entry, looked up): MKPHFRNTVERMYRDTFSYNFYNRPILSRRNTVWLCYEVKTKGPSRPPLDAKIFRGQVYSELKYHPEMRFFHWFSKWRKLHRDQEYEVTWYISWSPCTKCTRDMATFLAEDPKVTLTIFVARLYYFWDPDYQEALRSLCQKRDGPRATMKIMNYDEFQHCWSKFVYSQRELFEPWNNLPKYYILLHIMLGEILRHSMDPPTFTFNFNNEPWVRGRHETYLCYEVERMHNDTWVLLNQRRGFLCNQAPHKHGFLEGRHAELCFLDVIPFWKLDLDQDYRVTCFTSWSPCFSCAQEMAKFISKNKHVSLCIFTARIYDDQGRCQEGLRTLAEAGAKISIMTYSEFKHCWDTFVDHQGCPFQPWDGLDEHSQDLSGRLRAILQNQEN

| SMILES | activity change, negative = inhibition | outcome |
| --- | --- | --- |
| COc1ccc(-c2coc3cc(O)cc(O)c3c2=O)cc1 | 3.17% (inactive) |  |
| O=c1cc(-c2ccccc2)oc2cc(O)cc(O)c12 | 0.486% (inactive) |  |
| O=C(O)c1cc(O)c2c(c1)C(=O)c1cccc(O)c1C2=O | -3.05% (inactive) |  |
| COc1ccc2c3c1OC1C[C@@H](O)C=C[C@@]31CCN(C)C2 (some centres undefined) | 3.11% (inactive) |  |
| CC(C)[C@H](CO)Nc1nc(Nc2ccc(C(=O)O)c(Cl)c2)c2ncn(C(C)C)c2n1 | -7.21% (inactive) |  |
| CCCCCCCCCCCC1=C(O)C(=O)C=C(O)C1=O |  | inactive |
| COc1ccc(Cc2nccc3cc(OC)c(OC)cc23)cc1OC | 1.97% (inactive) |  |
| O=c1cc(-c2ccccc2)oc2cc(O)c(O)c(O)c12 |  | inactive |
| O=c1c(O)c(-c2ccc(O)cc2)oc2cc(O)cc(O)c12 | -0.0637% (inactive) |  |
| COCCCCC(=NOCCN)c1ccc(C(F)(F)F)cc1 | 3.55% (inactive) |  |
| COc1ccc(-c2coc3cc(O)ccc3c2=O)cc1 | 2.29% (inactive) |  |
| CS(=O)c1ccc(-c2nc(-c3ccc(F)cc3)c(-c3ccncc3)[nH]2)cc1 (centres undefined) |  | inactive |

Target: Estrogen receptor (Homo sapiens) (UniProt P03372)
Assay: qHTS assay for small molecule antagonists of estrogen receptor alpha signaling (AID 588513; active = well fitted curve in the direction sought with a large enough effect in the signal ratio, with a control signal flat, not every such curve was filed as active; the % refers to the signal ratio; note: % is set by controls: 0 for no effect and ±100 for the full control effect)
Conditions: ER-alpha-UAS-bla HEK293, beta-lactamase ratio, antagonist mode; series mostly up to 76.9 µM; activity, negative = inhibition: at the top concentration
Procedure, shortened: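 ER-alpha-UAS-bla GripTite HEK 293 cells in 2% charcoal/dextran-treated FBS medium; compounds titrated (1:2, duplicate), then stimulated with 0.5 nM 17-beta-estradiol for 18 h at 37C. CCF4 beta-lactamase fluorescence; Hill-fit IC50 and efficacy.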

Estrogen receptor (Homo sapiens), sequence (P03372 whole entry, looked up): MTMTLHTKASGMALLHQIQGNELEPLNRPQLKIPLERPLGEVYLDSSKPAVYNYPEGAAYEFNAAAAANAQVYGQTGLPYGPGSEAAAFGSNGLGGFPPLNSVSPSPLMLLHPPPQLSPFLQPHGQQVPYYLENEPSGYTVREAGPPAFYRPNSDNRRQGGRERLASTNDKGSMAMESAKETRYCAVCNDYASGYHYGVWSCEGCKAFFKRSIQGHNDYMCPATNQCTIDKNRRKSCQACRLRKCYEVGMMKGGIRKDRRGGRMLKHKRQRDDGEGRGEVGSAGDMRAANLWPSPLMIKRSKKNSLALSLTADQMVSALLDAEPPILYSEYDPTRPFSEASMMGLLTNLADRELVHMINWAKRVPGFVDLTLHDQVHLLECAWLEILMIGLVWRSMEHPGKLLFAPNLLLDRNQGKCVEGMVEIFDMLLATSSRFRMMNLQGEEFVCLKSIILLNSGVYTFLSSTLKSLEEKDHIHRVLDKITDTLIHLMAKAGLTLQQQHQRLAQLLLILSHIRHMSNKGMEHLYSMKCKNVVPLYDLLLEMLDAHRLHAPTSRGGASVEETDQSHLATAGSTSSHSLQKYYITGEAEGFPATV

| SMILES | Potency | activity, negative = inhibition |
| --- | --- | --- |
| O=c1[nH]cnc2c1ncn2[C@H]1CC[C@@H](CO)O1 | inactive |  |
| O=C(O)c1cc(O)c2c(c1)C(=O)c1cccc(O)c1C2=O |  | 32.6% (inactive) |
| CCn1cc(C(=O)O)c(=O)c2ccc(C)nc21 | inactive |  |
